Shown are actives, neighbours in structure and some others; about 19% of the full set was active somewhere.
TDP1 cell noCPT = qHTS for Inhibitors of human tyrosyl-DNA phosphodiesterase 1 (TDP1): qHTS in cells in absence of CPT | DT40 Tdp1-/- hTDP1 cells, no CPT, ATP luminescence, 48 h | Potency, µM (top dose mostly 46.2 µM), without a hit: at the top dose activity change, negative = growth inhibition, usual class: inhibitors | 420,000 compounds, 15% hits | AID 686978, 2013; note: potency is the fitted concentration of half-maximal effect; % is set by controls: 0 for no effect and ±100 for the full control effect; nearly all actives have a fitted effect of over 55% in size
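Readout: luminescence from CellTiter-Glo after 30 min in the dark at RT. Cells: DT40 Tdp1-/- with stable hTDP1, 400/well. Exposure: compounds alone, ≥48 hr, 37 °C.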
SW480 rereplic = inducers of DNA re-replication in SW480 colon cancer cells; SW480 DNA re-replication, Hoechst DNA content imaging, 48 h; Potency, µM (highest dose often 46.1 µM), inactives show at the highest dose re-replication activation, usual class: activators; 340,000 compounds, 1.8% hits; note: potency is the fitted concentration of half-maximal effect; % of control where 0% means no effect; nearly all actives have a fitted effect of over 55% in size
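DNA re-replication was detected as more nuclei of elevated Hoechst intensity after 48 hr exposure to compound (23 nL pinned per well of 250 cells).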
BCR signal inh = inhibitors of chronic active B-cell receptor signaling. ABC-DLBCL IkBa-CBG/CBR reporter, luminescence ratio, 4 h. 340,000 compounds, 0.05% hits. Potency, µM (doses to about 46.1 µM), for inactives: at the top dose activity change, negative = inhibition, hits mostly inhibitors; active = well fitted inhibition curve with a large enough effect in the signal ratio, with a control signal flat, not every such curve was filed as active; inconclusive = small, poorly fitted or top-dose-only effect, or effect the other way, or a change in a side signal; the % refers to the signal ratio;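 note: potency is the fitted concentration of half-maximal effect; plate controls were basal doxycycline-induced cells for no effect and cells given 10 µM MG132 for full effect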
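Concentration-response series (up to 46 uM) were applied to TMD8 dual-reporter cells for 4 h at 37C with doxycycline. Green/red ratio, after filter-overlap correction, defined %Activity; red signal alone was normalised to basal cells and zero luminescence.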
DT40 TDP1 CPT = DT40-hTDP1 cell growth loss with CPT; chicken DT40 Tdp1-/-;hTDP1 cells + 20 nM CPT, ATP luminescence, 48 h; Potency, µM (series often up to 46.2 µM), inactives show at the highest dose activity change, negative = growth inhibition, most hits filed as inhibitors; 420,000 compounds, 12% hits; AID 686979; note: potency is the fitted concentration of half-maximal effect; % is set by controls: 0 for no effect and ±100 for the full control effect; nearly all actives have a fitted effect of over 55% in size
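Chicken DT40 Tdp1-/- cells stably complemented with human TDP1 were seeded at 400 cells/well in medium containing 20 nM camptothecin, exposed to pin-transferred compounds, and grown at 37 °C for at least 48 hr. Viability was read as ATP luminescence.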
MCF10A rereplic = induces DNA re-replication in MCF 10a normal breast cells. MCF 10A DNA re-replication, Hoechst nuclear intensity, 48 h. Potency, µM (top dose mostly 46.1 µM), for inactives: at the highest dose activity, positive = re-replication, actives largely listed as activators. 350,000 compounds, 2.9% hits. AID 624296; note: potency is the fitted concentration of half-maximal effect; % of control where 0% means no effect; nearly all actives have a fitted effect of over 50% in size
IL1B secr inh = inhibitors of inflammasome signaling (IL-1 beta secretion); THP-1 LPS/ATP IL-1B secretion, AlphaLISA, 16 h; hits give low values; activity change, % at 57.5 µM; 360,000 compounds, 4.7% hits; in the data active = activity change below about -50%; inconclusive = mostly about -30% to -49%; note: % is set by controls: 0 for no effect and ±100 for the full control effect
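THP-1 cells pretreated 1 hr with compounds (up to 57.5 uM final), then stimulated with LPS (250 ng/mL final) plus ATP (1.25 mM final); secreted IL-1B measured by AlphaLISA after 16 hr, decreased signal indicating inhibition.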
* = called active by the depositor; ? = inconclusive; / = not tested or not shown; [ ] = remark or other dose. Unless noted, calls come from the whole dose curve; as a rule, active = well fitted curve in the direction sought with a large enough effect; inconclusive = small, poorly fitted or top-dose-only effect, or another doubt; inactive = no such curve, though single readings can be large; an effect the other way counts as inactive or inconclusive.

SMILES	TDP1 cell noCPT	SW480 rereplic	BCR signal inh	DT40 TDP1 CPT	MCF10A rereplic	IL1B secr inh
COc1ccccc1OCc1cc(C(=O)N2CC3C[C@@H]4CC2C[C@H](C3)C4)no1	13µM*	?	?	12µM*	14%	0
Cc1ccc(Cl)cc1N1CCN(S(=O)(=O)c2cnc[nH]2)CC1	?	-8%	-17%	21µM*	4%	-3
CC1(C)CC2/C(CO)=C/C=C/[C@](C)(O)CC[C@]21O (some centres undefined)	-5%	/	/	10%	/	/
Cc1ccc(S(=O)(=O)N2C3CC(c4ccccc4)N(S(=O)(=O)c4ccccc4Cl)CC3C(=O)C[C@H]2c2ccccc2)cc1 (some centres undefined)	-16%	/	/	-14%	/	44
O=C(NCc1ccccc1)C1CCN(C(=O)c2cnn(-c3ccccc3)c2-n2cccc2)CC1	-19%	/	/	-30%	/	/
CCC(c1nnnn1CCOC)N(Cc1cc2cc(C)c(C)cc2[nH]c1=O)CC1CCCO1 (centres undefined)	?	-8%	-4%	-16%	-2%	-19
CC1CN(CCc2ccccc2)c2nc3c(c(=O)n(CC(N)=O)c(=O)n3C)n2C1 (centres undefined)	18%	?	3%	?	-1%	17
O=C(O)COCC(=O)N1CCN(c2cc(C(F)(F)F)nc3ccccc23)CC1	16%	-20%	0%	5%	5%	-8
Cn1c(/C=C/c2ccc(Br)cc2)c([N+](=O)[O-])c(=O)n(C)c1=O	12µM*	?	?	8.2µM*	21µM*	-103*
COc1cc2c[n+](C)c3c4ccccc4ccc3c2cc1OC	1.5µM*	?	/	1µM*	-8%	-112*
CCCOc1ccc(/C=N/NC(=S)Nc2ccccc2[N+](=O)[O-])c(O)c1	5.2µM*	?	?	5.8µM*	?	-1
O=C(NCc1ccccc1)C12CN(Cc3ccccc3)CC1C(c1cccc([N+](=O)[O-])c1)=NO2 (centres undefined)	23µM*	4%	2%	?	0%	?
CCOC(=O)Cc1csc(NC(=S)NC(=O)c2cc(OC)c(OC)c(OC)c2)n1	12µM*	-5%	?	?	6%	20
Cc1ccc(NC(=O)c2ncn(CCCNCC3CCCO3)n2)cc1C (centres undefined)	-26%	-9%	/	5%	?	29
O=C1C(=Cc2ccccc2[N+](=O)[O-])Cc2ccccc21	3.3µM*	/	/	2.6µM*	/	-103*
CCCCCCCC(=O)N/N=C/c1ccc(Br)cc1	15µM*	18%	-1%	?	7.3µM*	-9
CCOC(=O)C1CCN(S(=O)(=O)c2ccc(Cl)s2)CC1	-13%	-6%	6%	-13%	2%	16
Cc1ccc2cc(CN(c3cccc(C)c3C)S(=O)(=O)c3ccccc3)c(=O)[nH]c2c1	?	19%	-5%	?	9%	29
COc1cc(NC(=O)c2ccc(Br)cc2)ccc1NC(=O)c1cc2ccccc2o1	-17%	6%	-1%	4%	0%	-13
O=C(Cc1ccc(S(=O)(=O)N2CCOCC2)s1)Nc1ccccc1N1CCCC1	15µM*	-4%	0%	16µM*	-1%	-1
O=c1[nH]c(SCCOc2ccccc2)nc2ccccc12	?	-3%	/	?	6%	-5
CCOC(=O)c1c(N)sc(C(O)(C(F)(F)F)C(F)(F)F)c1-c1ccc(F)cc1	?	18µM*	-2%	?	-189%[0.0737 µM]	5
O=C(CSc1nc2ccccc2c(=O)[nH]1)c1ccc(O)cc1O	?	17%	?	13µM*	9%	28
Cc1ccc2cc(CN(C(=O)c3ccco3)c3cccc(C)c3C)c(=O)[nH]c2c1	?	-3%	-20%	-28%	8%	-17
O=C(C1CCN(CC2CC=CCC2)CC1)N(CCc1ccccc1)Cc1ccccc1 (centres undefined)	-2%	-477%	1%	-3%	1%	?

Screens from PubChem BioAssay.
